RAD52 anneal inh = inhibitors of human RAD52 DNA annealing. P43351. recombinant RAD52 DNA annealing, FRET fluorescence. inhibition, % at 18.7 µM. 0.46% of 360,000 active. AID 651710;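 active means every replicate showing at least 50% inhibition; inconclusive means mean inhibition at least 50% but not in every replicate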
FGF22 binding = FGF22 (human) thermal shift binding | Q9HCT0 | recombinant FGF22 thermal shift, SYPRO orange fluorescence; percent of sucrose octasulfate shift, DMSO zero | activity (Tm shift, normalised), % at 9.99 µM | 1.5% of 340,000 active | AID 651658;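 active means mean Tm shift, scaled 0 neutral to 100 positive control, at about 1.3% or above, every replicate too, limit read from the data; inconclusive means no clear call, values can overlap the other calls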
AF4-AF9 inh = blocks AF4 peptide binding to human AF9 | 0.47% of 350,000 active | inhibition, % at 10 µM | P42568 | AlphaScreen, biotin-AF4 peptide binding to FLAG-AF9;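 active means every replicate reaching a set inhibition limit, whatever the replicate mean, cut at about 25% in these data; inconclusive means mean inhibition reaches that limit but some replicates miss it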;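 further: 0% = plate neutral control median and 100% = total signal loss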
DENV2 CPE = protects cells from dengue virus 2 cytopathic effect; DENV2-infected cells, cytopathic effect rescue, plate reader; CPE inhibition, % at 9.99 µM; 1.7% of 350,000 active; in the data active means CPE inhibition above about 20%, passing the limit was not always enough; inconclusive means no clear call, values can overlap the other calls; tested in BHK-21 cells;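 further: 0% = median of neutral control wells and 100% = median of positive control wells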
ERAP1 HTS inh = inhibitors of human ERAP1 aminopeptidase; 0.15% of 340,000 active; recombinant ERAP1, Leu-AMC fluorescence, 60 min; AID 652197; inhibition, % at 10.7 µM;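 active means mean replicate inhibition of at least 30%, or all replicates individually reaching that 30% level; inactive means mean below 30% and not every replicate reaching it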;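 further: 0% = neutral control wells and 100% = L-leucinethiol positive control wells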
Target sequence (Q9NZ08 whole entry, looked up): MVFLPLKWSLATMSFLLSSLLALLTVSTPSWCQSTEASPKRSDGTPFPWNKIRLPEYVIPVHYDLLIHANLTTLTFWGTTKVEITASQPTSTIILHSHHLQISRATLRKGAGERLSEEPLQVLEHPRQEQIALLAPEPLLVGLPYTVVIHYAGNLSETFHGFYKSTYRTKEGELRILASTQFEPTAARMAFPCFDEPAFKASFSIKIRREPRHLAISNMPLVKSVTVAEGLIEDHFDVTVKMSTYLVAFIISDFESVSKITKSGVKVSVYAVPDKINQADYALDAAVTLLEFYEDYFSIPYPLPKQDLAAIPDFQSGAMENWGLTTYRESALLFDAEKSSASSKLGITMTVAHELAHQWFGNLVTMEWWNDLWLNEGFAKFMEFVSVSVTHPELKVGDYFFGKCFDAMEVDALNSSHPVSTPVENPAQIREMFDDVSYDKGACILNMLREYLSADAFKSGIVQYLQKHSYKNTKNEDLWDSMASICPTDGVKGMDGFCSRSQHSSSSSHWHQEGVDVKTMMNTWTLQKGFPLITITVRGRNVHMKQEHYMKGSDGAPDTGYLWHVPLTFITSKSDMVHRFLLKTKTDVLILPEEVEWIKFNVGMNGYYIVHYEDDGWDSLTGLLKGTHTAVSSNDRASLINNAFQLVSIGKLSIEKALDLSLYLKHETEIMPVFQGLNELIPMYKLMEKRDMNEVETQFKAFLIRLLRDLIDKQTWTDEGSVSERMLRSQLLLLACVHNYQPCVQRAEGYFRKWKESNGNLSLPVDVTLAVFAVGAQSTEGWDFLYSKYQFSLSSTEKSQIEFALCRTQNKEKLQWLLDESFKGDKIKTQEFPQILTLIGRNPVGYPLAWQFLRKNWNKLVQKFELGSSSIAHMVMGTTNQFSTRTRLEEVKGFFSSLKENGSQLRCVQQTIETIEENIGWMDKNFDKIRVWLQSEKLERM
RAD52 DNA ctr = DNA binding artifact in RAD52 counter-screen; Salmon sperm DNA/acridine orange FP displacement; AC50, µM; 8% of 1,000 active; shares compounds with RAD52 anneal inh;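 active means fitted half-maximal concentration for signal loss at or below twice the highest dose tested, in every separate run, actives reach about 64 µM in these data; inconclusive means runs disagree, or flat partial signal loss, or poor fit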
Starred values were filed as active, the others as inactive. A selection: hits, their analogues and other compounds. The true share with any hit is near 4%.

What do the screens show for `CCC(=O)N(C)C[C@H]1Oc2cc(C#CCN(C)C)ccc2S(=O)(=O)N([C@@H](C)CO)C[C@H]1C`?
RAD52 anneal inh: 5.7; FGF22 binding: -0.1; AF4-AF9 inh: 0.6; DENV2 CPE: -8.1; ERAP1 HTS inh: 2.5

Results for COc1ccc(S(=O)(=O)N(C)C[C@H]2Oc3c(NC(=O)NC(C)C)cccc3C(=O)N([C@H](C)CO)C[C@H]2C)cc1 ?
RAD52 anneal inh: -16.5; FGF22 binding: 0.3; AF4-AF9 inh: -3.7; DENV2 CPE: -4.5; ERAP1 HTS inh: -0.3

How did COc1ccc(C(=O)NC2CC(C)(C)NC(C)(C)C2)cc1S(=O)(=O)N1CCOCC1 do in these assays?
RAD52 anneal inh: 98.1*; FGF22 binding: -0.1; AF4-AF9 inh: -0.1; DENV2 CPE: -6.9; ERAP1 HTS inh: -5.0; RAD52 DNA ctr: inactive

What do the screens show for `CCCN1CCN(CCCNC(=O)C2CCN(c3nnc(-n4c(C)ccc4C)s3)CC2)CC1`?
RAD52 anneal inh: 58.3*; FGF22 binding: -0.1; AF4-AF9 inh: 6.0; DENV2 CPE: 0.8; ERAP1 HTS inh: -4.0; RAD52 DNA ctr: inactive

How did CN1CCN(c2cc3c(c4c2[nH]c2ccccc24)C(=O)CC(C)(C)C3)CC1 do in these assays?
RAD52 anneal inh: 67.5*; FGF22 binding: 0.1; AF4-AF9 inh: 11.9; DENV2 CPE: 10.0; ERAP1 HTS inh: -13.8; RAD52 DNA ctr: inactive

What do the screens show for `COCC(=O)N1CC2(CCN(C(=O)NC(C)C)CC2)c2c(n(C)c3cc(OC)ccc23)[C@H]1CO`?
RAD52 anneal inh: 7.5; FGF22 binding: -0.2; AF4-AF9 inh: -1.4; DENV2 CPE: -5.2; ERAP1 HTS inh: -1.9

Results for Cc1cc2cc(CNC(=O)c3cccc([N+](=O)[O-])c3)ccc2n1C ?
RAD52 anneal inh: 53.8*; FGF22 binding: 0.1; AF4-AF9 inh: -7.3; DENV2 CPE: inconclusive; ERAP1 HTS inh: -1.5; RAD52 DNA ctr: inactive

How did OCCN1CCN(CC(O)COc2ccc(C34CC5CC(CC(C5)C3)C4)cc2)CC1 (stereo not drawn) do in these assays?
RAD52 anneal inh: 56.8*; FGF22 binding: -0.1; AF4-AF9 inh: 20.6; DENV2 CPE: -1.0; ERAP1 HTS inh: 7.6; RAD52 DNA ctr: inactive

Results for O=C(C[C@@H]1C[C@@H]2c3cc(NS(=O)(=O)c4ccc(F)cc4)ccc3O[C@@H]2[C@H](CO)O1)NCc1ccc(-c2ccccc2)cc1 ?
RAD52 anneal inh: -5.3; AF4-AF9 inh: -0.9; DENV2 CPE: -1.6; ERAP1 HTS inh: 1.2

Results for CCN(CC)CCN(C(=O)C1=COCCO1)c1nc2ccc(C)cc2s1 ?
RAD52 anneal inh: 18.5; FGF22 binding: 0.0; AF4-AF9 inh: 0.5; DENV2 CPE: 3.0; ERAP1 HTS inh: -2.8

What do the screens show for `NCCCC[C@H](NC(=O)C1CCNCC1)c1nnc([C@@H](N)Cc2ccc(O)cc2)o1`?
RAD52 anneal inh: 73.9*; FGF22 binding: -0.3; AF4-AF9 inh: 15.2; DENV2 CPE: -8.6; RAD52 DNA ctr: inactive

What do the screens show for `COc1ccc(/C=N/Nc2cc(C)nc3c(C)cccc23)cc1`?
RAD52 anneal inh: 80.4*; FGF22 binding: 0.1; AF4-AF9 inh: 13.9; DENV2 CPE: -17.0; ERAP1 HTS inh: -0.5; RAD52 DNA ctr: inconclusive

How did CCOC(=O)c1c(NC(=O)C(NCCN(C)C)c2ccccc2)sc2c1CCCC2 (stereo not drawn) do in these assays?
RAD52 anneal inh: 63.5*; FGF22 binding: 1.2; AF4-AF9 inh: 28.8*; DENV2 CPE: -1.8; ERAP1 HTS inh: 7.7; RAD52 DNA ctr: inactive

How did C/C=C/c1ccc([C@@H]2[C@@H](CO)N(C(=O)C3CC3)C23CN(S(=O)(=O)CC)C3)cc1 do in these assays?
RAD52 anneal inh: -20.7; AF4-AF9 inh: 2.4; DENV2 CPE: inconclusive; ERAP1 HTS inh: 0.7

How did Cc1ccccc1NC(=O)CCC(=O)N/N=C/c1cccnc1 do in these assays?
RAD52 anneal inh: -0.9; FGF22 binding: 0.3; AF4-AF9 inh: -1.6; DENV2 CPE: 8.0; ERAP1 HTS inh: -1.1

How did Cc1cc(OCCCN2CCC(C(O)(c3ccccc3)c3ccccc3)CC2)ccc1Br do in these assays?
RAD52 anneal inh: 54.7*; FGF22 binding: -0.6; AF4-AF9 inh: 0.9; DENV2 CPE: -0.7; ERAP1 HTS inh: 1.3; RAD52 DNA ctr: inactive

How did CC(C)OCC(O)CN1CCN(CCN2C(=O)c3cccc4cccc(c34)C2=O)CC1 (stereo not drawn) do in these assays?
RAD52 anneal inh: 93.5*; FGF22 binding: 0.0; AF4-AF9 inh: 1.6; DENV2 CPE: -0.3; ERAP1 HTS inh: -3.2; RAD52 DNA ctr: inactive

How did O=C(C[C@@H]1CC[C@H]2[C@@H](COC[C@@H](O)CN2S(=O)(=O)c2ccccc2)O1)Nc1ccc(-c2ccccc2)cc1 do in these assays?
RAD52 anneal inh: 0.0; FGF22 binding: 0.1; AF4-AF9 inh: -2.6; DENV2 CPE: -4.9; ERAP1 HTS inh: 1.8

What do the screens show for `CCC(=O)Nc1ccc2c(c1)C(=O)N(C)C[C@H](OC)[C@@H](C)CN(C(=O)c1ccc(F)cc1)[C@@H](C)CO2`?
FGF22 binding: 0.0; AF4-AF9 inh: -2.5; DENV2 CPE: 15.4; ERAP1 HTS inh: 1.5

What do the screens show for `COc1ccccc1-c1ccc2c(c1)O[C@H](CN(C)C(=O)c1ccccc1)[C@@H](C)CN([C@H](C)CO)S2(=O)=O`?
RAD52 anneal inh: 8.8; FGF22 binding: -0.4; AF4-AF9 inh: 0.9; DENV2 CPE: 9.4; ERAP1 HTS inh: 0.8

How did O=C(Nc1ccc(CN2CCOCC2)cc1)c1ccc(-c2ccc(Br)cc2)o1 do in these assays?
RAD52 anneal inh: 51.0*; FGF22 binding: -0.2; AF4-AF9 inh: 15.8; DENV2 CPE: inconclusive; ERAP1 HTS inh: -4.3; RAD52 DNA ctr: inactive

How did CC(C)C#Cc1ccc2c(c1)O[C@H](CN(C)C(=O)c1cccc(F)c1)[C@@H](C)CN([C@H](C)CO)S2(=O)=O do in these assays?
RAD52 anneal inh: -4.0; FGF22 binding: 1.1; AF4-AF9 inh: -7.0; DENV2 CPE: -10.4; ERAP1 HTS inh: -2.0

How did CCN(CC)CCOC(=O)c1ccc(N=CC2=C(O)CC(C)(C)CC2=O)cc1 do in these assays?
RAD52 anneal inh: 70.9*; FGF22 binding: 0.2; AF4-AF9 inh: -9.3; DENV2 CPE: -3.3; ERAP1 HTS inh: 2.6; RAD52 DNA ctr: inactive

What do the screens show for `CN1CCc2c(sc(N)c2C(=O)O)C1`?
RAD52 anneal inh: 74.1*; FGF22 binding: 0.3; AF4-AF9 inh: inconclusive; DENV2 CPE: 5.7; ERAP1 HTS inh: -0.9; RAD52 DNA ctr: inactive

Results for CC(C)[C@@H]1CC[C@@H](C)C[C@H]1OC(=O)C[n+]1cc(-c2ccc(Cl)cc2)n2c1CCCCC2 ?
RAD52 anneal inh: 46.5; FGF22 binding: 0.0; AF4-AF9 inh: 11.1; DENV2 CPE: -18.6

Compound activity (PubChem BioAssay)
